Compounds with a hit are over-represented: about 8.6% of the library has one in this group of screens.
MARV entry inh: inhibitors of Marburg virus binding or entry into cells | Marburg virus pseudotype entry/binding inhibition, cell-based | Potency, µM (top dose mostly 49.2 µM), hits mostly inhibitors | hit rate 6.5% among 18,000
Lassa entry: Lassa virus entry inhibition; Lassa virus pseudotyped entry inhibition, cell-based qHTS; Potency, µM (highest dose often 49.2 µM), hits mostly inhibitors; hit rate 4.1% among 18,000; AID 720533
Large screens that a line does not name were inactive; ! = not confirmed by another sample. Calls follow the shape of the full dose curve; tested in HEK293 cells.

CCS(=O)(=O)c1ccc(OC)c(Nc2ncc(-c3cccc(-c4ccccc4F)c3)o2)c1	none (no result: Lassa entry)
COc1c(C)c2c(c(O)c1C/C=C(\C)CCC(=O)OCCN1CCOCC1)C(=O)OC2	MARV entry inh 1.1µM, Lassa entry 1.1µM
COC(=O)N[C@H](C(C(=O)OC)=C(C)NCc1ccccc1)c1cccc(F)c1	none
CCCCCc1cc(O)c2c(c1)OC(C)(C)c1ccc(C)cc1-2	MARV entry inh inconclusive, Lassa entry 32µM
C=CCc1ccc(OC)cc1	MARV entry inh 6.3µM, Lassa entry 6.3µM
Nc1ccn(C2OC(CO)C(O)C2O)c(=O)n1 (centres undefined)	MARV entry inh 1µM!, Lassa entry 1.3µM!
CC(CCN1CCCc2nc(C)c(C)cc21)=NO[C@H](C)c1cn([C@H](CO)Cc2ccccc2)nn1	MARV entry inh inconclusive
Nc1ccn([C@@H]2O[C@H](CO)[C@@H](OP(=O)(O)O)[C@H]2O)c(=O)n1	none
CO/C1=C\C(C)=C\[C@@H](C)[C@@H](O)[C@@H](C)C/C(C)=C/C=C\[C@H](OC)C([C@@H](C)[C@@H](O)[C@H](C)[C@@]2(O)C[C@@H](O)[C@H](C)C(C(C)C)O2)OC1=O (some centres undefined)	MARV entry inh 0.015µM, Lassa entry 0.023µM
COc1ccccc1-c1cc(NCc2cccnc2)ncn1	none
COC[C@@H](OC(C)=O)[C@H]1OCc2ccccc2[C@@H]1C=Cc1ccccc1	none
CC(C)(C)NC[C@@H](O)COc1cccc2[nH]c(C#N)cc12	none
CC1=CC[C@@H](C)O[C@@]2(C1)C(=O)Nc1ccccc12	none
O=C(c1cccs1)N1C[C@@H](n2cc(C3CC3)nn2)[C@@H](O)C[C@@H]1c1ccc(Cl)cc1	none
N#CCCCS(=O)(=O)c1nnnn1-c1ccccc1	MARV entry inh inconclusive
Cc1nc2sccn2c(=O)c1CCN1CCC(=C(c2ccc(F)cc2)c2ccc(F)cc2)CC1	MARV entry inh inconclusive, Lassa entry 35µM
Nc1nccc(-c2c(-c3ccc(F)cc3)ncn2C2CCNCC2)n1	MARV entry inh inconclusive
O[C@@H]1CN(CC2CCCCC2)[C@@H](c2ccccc2)C[C@@H]1n1cc(C2CC2)nn1	MARV entry inh inconclusive
CCOC(=O)CN1C(=O)NC(CCc2ccccc2)C(C(=O)OC)=C1C (centres undefined)	none (no result: Lassa entry)
CC(C)Nc1oc(-c2ccccc2)nc1-c1ccc(C(F)(F)F)cc1	none
COc1ccccc1C(=O)N(Cc1cc2cc3c(cc2nc1N(C)C)OCO3)CC1CCCO1 (centres undefined)	MARV entry inh 13µM, Lassa entry 11µM
C=CCOC(=O)C(C(C)=O)[C@@H](NC(=O)OC)c1cccc(F)c1 (some centres undefined)	none
O=C(NC1CCN(Cc2ccccc2)C1)c1cnn(-c2ncc3c(n2)-c2ccccc2CC3)c1C1CC1 (centres undefined)	MARV entry inh 5µM
NC1(C(=O)O)CC(C(=O)O)C1 (centres undefined)	none
CN1CCC(=C2c3ccccc3CC(=O)c3sccc32)CC1	MARV entry inh 7.1µM!, Lassa entry inconclusive
Fc1ccc(-c2ncn(C3CCNCC3)c2-c2ccnc(Oc3ccc(F)c(F)c3)n2)cc1	MARV entry inh 3.5µM, Lassa entry inconclusive
CC#CCN1c2ccccc2[C@]23CCC(=O)N(Cc4cccc(C(F)(F)F)c4)C2=NC(C(=O)OC)=C(C(=O)OC)[C@H]13	none
CCOC(=O)C1=CN(CCNC(=O)OC(C)(C)C)C(=O)NC1c1ccccc1 (centres undefined)	none
O=S1(=O)c2ccc(Br)cc2-n2nncc2CN1Cc1ccc(C(F)(F)F)cc1	none
Cc1ccc(C(=O)N(Cc2cc3cccc(C)c3nc2N(C)C)CC2CCCO2)cc1 (centres undefined)	none
CN1[C@@H]2CC[C@H]1CC(OC(=O)c1c[nH]c3ccccc13)C2 (some centres undefined)	MARV entry inh 20µM!, Lassa entry inconclusive
O=C(O)c1ccccc1O	none
Cc1nnc(-c2ccc(C)c(-c3ccc(C(=O)Nc4cccc(C#N)c4)cc3)c2)o1	none (no result: Lassa entry)
C[C@@H]1C[C@@H]([C@@H](C)CC2CC(=O)NC(=O)C2)C(=O)[C@@H](C)C1	MARV entry inh 5µM, Lassa entry 4.5µM
CCc1ccccc1OC[C@@H](O)CN[C@H]1CCCc2ccccc21	MARV entry inh 8.9µM, Lassa entry 28µM
CCCC[C@]12Cc3cc(OC)c(OC)cc3[C@H](O1)c1c(cc(-c3ccccc3)oc1=O)O2	none
C=CCOC(=O)C(C(C)=O)[C@@H](NC(=O)OC)c1ccc(F)cc1 (some centres undefined)	none
COc1ccc(CNc2cc(-c3ccccc3CN(C)C)ncn2)c(OC)c1	MARV entry inh 10µM
CCCCOc1cc(C(=O)OCCN(CC)CC)ccc1N	none
CN[C@@H]1C[C@@]2(C)O[C@@H]([C@@H]1OC)n1c3ccccc3c3c4c(c5c6ccccc6n2c5c31)C(=O)NC4	MARV entry inh inconclusive, Lassa entry 1µM
CN1C(CC(=O)c2ccccc2)CCCC1CC(O)c1ccccc1 (centres undefined)	MARV entry inh inconclusive
COc1ccc2c(c1)C13CCCC[C@@H]1C(C2)N(C)CC3 (some centres undefined)	MARV entry inh inconclusive
CC(C)=CCCC(C)=CCON=C1C[C@@H](O)[C@@H](O)[C@@H]2[C@H]3C(=O)N(c4cccc(Oc5ccccc5)c4)C(=O)[C@@H]3CC[C@H]12	none
COC[C@H]([C@@H](O)[C@@H](O)C(=O)NCC[C@@H](C)c1nc(/C=C/C[C@H]2OC3(C[C@H](O)[C@H]2C)OC([C@@H](C[C@@H](O)[C@@H](C)[C@@H](O)[C@@H](C)/C=C(C)/C(C)=C/C=C/C(C)=C\C#N)OC)[C@@H](OP(=O)(O)O)C3(C)C)co1)N(C)C (some centres undefined)	MARV entry inh 0.11µM, Lassa entry 71µM
CCCOC(C(=O)OC1CCN(C)CC1)(c1ccccc1)c1ccccc1	MARV entry inh 6.3µM, Lassa entry 16µM
C=CCN1c2ccc(Br)cc2C(O)CS1(=O)=O (centres undefined)	MARV entry inh inconclusive
C=C1C(=O)[C@]23[C@H](O)[C@H]1CC[C@H]2[C@@]12COC3(O)[C@H](O)[C@@H]1C(C)(C)CC[C@@H]2O	MARV entry inh 18µM, Lassa entry inconclusive
Nc1nc(F)nc2c1ncn2[C@@H]1O[C@H](CO)[C@@H](O)[C@@H]1O	none
OC[C@H]1O[C@H](C#Cc2ccccc2)C=C[C@@H]1O	none
COC(=O)C1=C(C)N(Cc2ccccc2)C(=O)NC1c1cccc(F)c1 (centres undefined)	none
COC(=O)C1=CO[C@@H](C)[C@@H]2CN3CCc4c([nH]c5cc(OC)ccc45)[C@@H]3C[C@H]12	none
CN(C)c1ccc2[nH]c(O)c(C=Nc3ccc(S(N)(=O)=O)cc3)c2c1	none (no result: Lassa entry)
CCCCCCN1C[C@@H](O)[C@H](n2cc(COC(=O)c3ccccc3)nn2)C[C@H]1c1ccc(Cl)cc1	none
COc1ccc(CNc2nc(-c3ccoc3)nc3ccccc23)c(OC)c1	none
COc1ccc(OC)c(-c2ccc(O)c(CN3CCc4c([nH]c5ccccc45)C3)c2)c1	MARV entry inh 13µM, Lassa entry inconclusive
C=C1C2CC[C@@]3(C)C(c4ccoc4)OC(=O)C[C@@]13OC1CC(OC(C)=O)C(C)(C)C(CC(=O)OC)[C@@]12C (some centres undefined)	MARV entry inh 13µM, Lassa entry inconclusive
CO[C@@H]1c2cc(F)ccc2C(=CCCOC(=O)CC=Cc2ccccc2)[C@H]1C	none

Screening results: PubChem, National Center for Advancing Translational Sciences (NCATS)
